Shown are actives, neighbours in structure and some others; about 0.41% of the full set was active somewhere.
A-T KAP1 phos: candidate therapy for ataxia-telangiectasia; Potency, µM (series often up to 57.5 µM), actives largely listed as activators; F2112 A-T fibroblasts, KAP-1 phosphorylation AlphaLISA; neocarzinostatin DNA damage 30 min before lysis; 320,000 tested, 0.19% active; active = well fitted activation curve with a large enough effect; inconclusive = small, poorly fitted or top-dose-only effect; inactive = no such curve, though single readings can be large or run the other way; note: nearly all actives have a fitted effect of over 45% in size
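ATM-like activity read as KAP-1 phosphorylation via AlphaLISA donor/acceptor antibody pairs after lysis and 6 hr at 25C. Cells were ATM-null patient fibroblasts (F2112, hTERT), dosed 60 min, then exposed to the DSB inducer NCS for 30 min.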
TRPV1 PAM: potentiators of human vanilloid receptor 1 (TRPV1). Q8NER1. TRPV1-expressing cells, Fluo-8 calcium influx, capsaicin EC20 potentiation. potentiation, % at 8.33 µM. 320,000 tested, 0.02% active. AID 540277; in the data active = potentiation above about 80%; inconclusive = between about 30% and that limit
Target sequence (Q8NER1 whole entry, looked up): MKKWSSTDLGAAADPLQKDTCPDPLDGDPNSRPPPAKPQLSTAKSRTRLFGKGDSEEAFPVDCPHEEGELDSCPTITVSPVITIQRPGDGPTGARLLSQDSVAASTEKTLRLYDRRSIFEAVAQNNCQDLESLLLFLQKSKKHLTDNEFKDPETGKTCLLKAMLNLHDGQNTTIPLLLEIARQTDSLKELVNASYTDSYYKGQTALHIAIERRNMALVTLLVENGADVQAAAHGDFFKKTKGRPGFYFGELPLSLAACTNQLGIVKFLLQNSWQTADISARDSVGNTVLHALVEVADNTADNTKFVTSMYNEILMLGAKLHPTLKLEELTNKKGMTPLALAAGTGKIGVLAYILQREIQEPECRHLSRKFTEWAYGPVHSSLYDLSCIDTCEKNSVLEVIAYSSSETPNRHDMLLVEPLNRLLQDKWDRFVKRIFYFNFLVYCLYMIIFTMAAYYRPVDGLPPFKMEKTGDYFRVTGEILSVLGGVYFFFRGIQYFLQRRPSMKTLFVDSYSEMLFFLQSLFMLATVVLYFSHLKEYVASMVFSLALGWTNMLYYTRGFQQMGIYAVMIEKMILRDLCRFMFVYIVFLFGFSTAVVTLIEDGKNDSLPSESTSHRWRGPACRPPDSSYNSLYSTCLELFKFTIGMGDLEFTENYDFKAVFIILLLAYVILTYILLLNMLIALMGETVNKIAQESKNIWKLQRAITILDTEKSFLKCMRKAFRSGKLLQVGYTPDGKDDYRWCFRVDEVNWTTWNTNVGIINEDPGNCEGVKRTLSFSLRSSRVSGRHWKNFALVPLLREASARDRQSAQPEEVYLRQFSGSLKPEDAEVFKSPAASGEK
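Cells expressing TRPV1 were dye-loaded with Fluo-8 and read kinetically: 10 s baseline, 3 min after compound (agonist portion), then 2 min after EC20 capsaicin (allosteric enhancer portion). Calcium-bound dye fluorescence at 480/520 nm.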
TRPML1 inh: inhibitors of human TRPML1 channel; Q9GZU1; TRPML1-inducible cells, Ca2+ dye fluorescence, FDSS; hits give low values; inhibition of EC80 agonist-evoked calcium signal; activity change, negative = inhibition, % (test concentration not listed); 390,000 tested, 0.02% active; AID 624415; in the data active = activity change below about -50%; inconclusive = between about -30% and that limit;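 note: stimulus is agonist 54-4 at its EC80 concentration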
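Calcium fluorescence in TRPML1-DL cells induced overnight with Tet: a 110 s read after compound pin addition, then a 110 s antagonist read after challenge with 54-4 at 4 uM final (EC80).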
TRPML1 agonist: agonists of human TRPML1 channel | Q9GZU1 | TRPML1-expressing cells, Ca2+ dye fluorescence, FDSS | activation, % (no concentration beside the values) | 410,000 tested, 0.12% active | AID 624414; in the data active = activation above about 50%; inconclusive = mostly about 30% to 49%
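TRPML1-DL cells, Tet-induced overnight (~16 h, 37 degrees C), loaded 45-90 min at room temperature with Ca8 no-wash calcium dye plus quencher. FDSS fluorescence: 10 s baseline, compound pin-transfer, 110 s agonist read, then EC80 54-4 (4uM final) and 110 s antagonist read.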
TRPV1 ag: activates the human vanilloid receptor TRPV1 | activation, % at 8.33 µM | 320,000 tested, 0.19% active | Q8NER1 | TRPV1-expressing cells, Fluo-8 calcium influx, agonist mode; in the data active = activation above about 80%; inconclusive = between about 30% and that limit
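Cells expressing TRPV1 were dye-loaded with Fluo-8 and read kinetically: 10 s baseline, 3 min after compound (agonist portion), then 2 min after EC20 capsaicin (allosteric enhancer portion). Calcium-bound dye fluorescence at 480/520 nm.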
Numbers stand for hits; . = inactive; ? = inconclusive; / = no result given.

SMILES	A-T KAP1 phos	TRPV1 PAM	TRPML1 inh	TRPML1 agonist	TRPV1 ag
CC1(C)NC(=O)N(CC(O)CN(Cc2ccccc2)Cc2ccccc2)C1=O (centres undefined)	.	.	.	.	83
O=C(CCSc1ccc(Cl)cc1)NCc1ccncc1	?	.	.	.	86
O=C(NCCc1csc(-c2cccnc2)n1)c1c(F)cccc1F	40µM	.	.	.	.
Cc1cccc2[nH]cc(/C=C3/C=Nc4ccccc43)c12	/	/	/	.	/
COc1cc(OC)c(OC)cc1/C=c1\[nH]c(=O)/c(=C/c2cc(OC)c(OC)cc2OC)[nH]c1=O	/	/	/	.	/
COc1ccccc1OCC(=O)NNC(=O)CCCC(=O)NNC(=O)COc1ccccc1OC	.	.	.	.	.
COc1ccc(OC)c2c(/C=C/c3c(C)[nH]c4ccccc34)ccnc12	/	/	/	.	/
Nc1ccc2c(c1)C=C/C2=C\c1ccccc1	/	/	/	.	/
CC(C)(C)n1ncc2c(=O)n(Cc3ccc(OC(F)(F)F)cc3)cnc21	/	/	.	.	/
C#CCNC(=O)C[C@@H]1C[C@@]2(C(=O)OCC)CCCC=C2N(Cc2ccc3c(c2)OCO3)C1=O	/	/	/	63	/
COc1ccc(C(=O)Nc2ccc(C3=NNC(=O)CC3C)cc2NC(=O)c2ccc(OC)cc2)cc1 (centres undefined)	.	.	.	.	84
O=C(CC1CCCC1)N1CCCC(Nc2cccc(F)c2)C1 (centres undefined)	.	.	.	.	84
COc1ccc(CNC(=O)CN2C(=O)CSc3ccc(S(=O)(=O)N4CCOCC4)cc32)c(OC)c1	7.1µM	.	.	.	.
COc1c(N2CCN(C(=S)NC3CC4CCC3C4)C(C)C2)c(F)cc2c(=O)c(C(=O)O)cn(C3CC3)c12 (centres undefined)	28µM	.	?	.	.
CC(=O)c1ccc(-c2ccc(-c3cc(=O)oc4c(C(C)C)ccc(C)c34)cc2)cc1	.	/	.	64	/
Cn1cccc1/C=N\NC(=O)C1COc2ccccc2O1 (centres undefined)	.	.	.	85	.
CCCCCCc1cc2cc(S(=O)(=O)c3ccc(C)cc3)c(=O)oc2cc1O	28µM	.	.	.	?
Cc1sc2ccccc2[n+]1CCC[n+]1c(C)sc2ccccc21	/	/	/	.	/
COc1ccc(CC(=O)Nc2oc(-c3ccccc3)c(-c3ccccc3)c2C#N)cc1OC	.	.	.	.	84
CNc1ccc2c3c(cccc13)C(=O)N(C)C2=O	.	.	.	78	103
COCCCn1c(=O)c2sccc2n(Cc2cccc(C)c2)c1=O	1.6µM	.	/	/	.
S=c1[nH]nc(C2CCCCC2)n1/N=C/c1ccc(Br)cc1	13µM	.	.	.	.
CC(C)(C)n1ncc2c(=O)n(Cc3ccc(-c4ccccc4C#N)cc3)cnc21	/	/	.	.	/
COc1ccc2[nH]c(C(O)C(O)c3nc4c(OC)c(OC)ccc4[nH]3)nc2c1OC (centres undefined)	/	/	/	.	/
O=C(CBr)c1ccc(Oc2ccc(C(=O)C[n+]3cccc(Br)c3)cc2)cc1	/	/	/	.	/
SMILES	A-T KAP1 phos	TRPV1 PAM	TRPML1 inh	TRPML1 agonist	TRPV1 ag
O=c1oc2cc(O)ccc2cc1-c1nc2ccccc2o1	/	/	/	99	/
Cc1cc[n+](CCC2CCCCC2)cc1	/	/	/	.	/
COc1ccc(/C=C/C(=O)Nc2cccnc2Cl)cc1	.	.	/	/	85
NC(=S)NNC(=O)COc1ccccc1O	16µM	.	.	.	.
S=C(NCCSCc1c(Cl)cccc1Cl)Nc1ccccc1	.	.	.	.	?
Nc1c(C(=O)Nc2nc3ccccc3s2)sc2nc(-c3cccs3)ccc12	16µM	.	.	.	.
CC(C)CCN(C(=O)CNC(=O)c1cccs1)C(C(=O)NC1CCCCC1)c1cccnc1 (centres undefined)	18µM	.	.	.	.
CCCCCCCCCCCCCCCCCCN(CCCCCCCCCCCCCCCCCC)c1ccccc1	/	/	/	.	/
CCCSc1ccc(-c2nn(-c3ccccc3)cc2/C=C(/C#N)C(=O)N2CCOCC2)cc1	.	.	.	.	101
COc1ccc(NC2CCCN(C(=O)CSc3ccccc3)C2)cc1 (centres undefined)	.	.	.	.	?
Cc1c(CC(=O)NCCCC(=O)O)c(=O)oc2cc3occ(-c4ccccc4)c3cc12	.	.	.	.	.
O=C(COC(=O)c1ccccc1NCCO)NCCc1ccccc1	.	.	.	.	.
O=C(NC(=O)c1c(F)cccc1F)Nc1ccccc1SC(F)F	10µM	.	.	.	.
CC(C)(C)c1ccc(C(=O)Nc2cccc([N+](=O)[O-])c2)cc1	.	.	.	.	84
O=C(NCc1ccc(F)cc1)Nc1ccc(Cl)cc1	.	.	.	.	80
COC(=O)C[C@H]1c2ccccc2S(=O)(=O)N1c1ccc(N(C)C)cc1	/	/	/	.	/
Cc1cccc(NC(=O)CN2C(=O)S/C(=C\c3ccc(O)c([N+](=O)[O-])c3)C2=O)c1	.	84	.	.	.
CC(C)n1c2ccccc2c2nc3ccccc3nc21	35µM	.	.	.	.
CC(C)CCN(C(=O)CNC(=O)c1cccs1)C(C(=O)NC1CCCC1)c1ccncc1 (centres undefined)	.	.	.	.	.
COc1cccc(/C=C/c2nccc3ccccc23)c1OC	/	/	/	.	/
CCC1CCCCN1CC(C)(C)NS(=O)(=O)c1ccccc1 (centres undefined)	35µM	.	.	.	.
CN1CCc2c(sc(NC(=O)CSc3ccc(F)cc3)c2-c2nc3ccccc3s2)C1	/	.	.	66	?
O=C(O)CCCN1C(=O)/C(=C/C=C/c2ccco2)SC1=S	4µM	.	.	.	.
O=C(Nc1ccccc1)N1CCCN(c2nccc(C(F)(F)F)n2)CC1	.	.	.	.	87
O=C1c2ccccc2C(O)N1c1ccccc1 (centres undefined)	.	.	.	.	.
SMILES	A-T KAP1 phos	TRPV1 PAM	TRPML1 inh	TRPML1 agonist	TRPV1 ag
Cc1c2cc(O)c(=O)cc-2oc2cc(O)c(O)cc12	.	.	.	.	.
COc1ccc(NC2CCCN(C(=O)CCc3ccccc3F)C2)cc1 (centres undefined)	.	.	.	.	81
O=C(Nc1ccccc1N1CCCCC1)c1ccccc1F	28µM	.	.	.	.
C=CCC(C)(NCc1ccccc1)c1ccc(C)cc1 (centres undefined)	40µM	.	.	.	.
O=C(CCc1cccc(Cl)c1)N1CCCC(Nc2ccccc2)C1 (centres undefined)	.	.	.	.	84
CCN(CC)/[N+]([O-])=N/OCOC(=O)C(C)c1ccc2cc(OC(C)=O)ccc2c1 (centres undefined)	/	/	.	.	/
O=C(Nc1ccncc1)c1cnn2c1NC(=C1CC1)C=C2C(F)F	/	/	/	.	/
OC(CN1C=CCc2ccccc21)c1ccc(Cl)cc1Cl (centres undefined)	/	/	/	.	/

Source: PubChem (National Center for Advancing Translational Sciences (NCATS))
